Results filed as inconclusive are left out. The source made the active and inactive calls. Calls follow the shape of the dose curve; as a rule, active = well fitted curve in the direction sought with a large enough effect; inconclusive = small, poorly fitted or top-dose-only effect, or another doubt; inactive = no such curve, though single readings can be large; an effect the other way counts as inactive or inconclusive.
Columns and labels:
[1] = Quantitative High-Throughput drug screen in 47 multiple myeloma cell lines against the NCATS MIPE library collection: FR4_PLB cell viability assay (AID 1918924; also: nearly all actives have a fitted effect of over 35% in size)
Summary of the method: (§1)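 Viability readout: CellTiter-Glo luminescence following 5 min room-temperature incubation with reagent. Prior exposure: 48 h, 37C, humidified 5% CO2, 500 cells per well.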

[2] = Quantitative High-Throughput drug screen in 47 multiple myeloma cell lines against the NCATS MIPE library collection: Delta47_JCRB cell viability assay (AID 1918925; also: nearly all actives have a fitted effect of over 45% in size)
Summary of the method: (§2)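 Myeloma cell lines, 500 cells per well, exposed to MIPE 4.0 library compounds for 48 h at 37C, 5% CO2. Viability from ATP by CellTiter-Glo luminescence; normalised to DMSO (100%) and media-only (0%) wells.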

[3] = Quantitative High-Throughput drug screen in 47 multiple myeloma cell lines against the NCATS MIPE library collection: EJM_DSMZ cell viability assay (AID 1918926; also: nearly all actives have a fitted effect of over 30% in size)
Summary of the method: as §2

[4] = Quantitative High-Throughput drug screen in 47 multiple myeloma cell lines against the NCATS MIPE library collection: ARP1_JJKsccF8 cell viability assay (AID 1918928; also: nearly all actives have a fitted effect of over 40% in size)
Summary of the method: (§3)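 Myeloma cells at 500 per well in 1536-well format treated with MIPE 4.0 library by pin transfer for 48 h at 37C, 5% CO2. Viability from ATP luminescence (CellTiter-Glo), normalized to DMSO (100%) and media-only (0%) wells.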

[5] = Quantitative High-Throughput drug screen in 47 multiple myeloma cell lines against the NCATS MIPE library collection: ARD_JJKsccE7 cell viability assay (AID 1918929)
Summary of the method: as §2

[6] = Quantitative High-Throughput drug screen in 47 multiple myeloma cell lines against the NCATS MIPE library collection: Karpas620_DSMZ cell viability assay (AID 1918959); also: nearly all actives have a fitted effect of over 30% in size
Summary of the method: as §1

[7] = Quantitative High-Throughput drug screen in 47 multiple myeloma cell lines against the NCATS MIPE library collection: KMM1_JCRB cell viability assay (AID 1918960); also: nearly all actives have a fitted effect of over 30% in size
Summary of the method: as §3

[8] = Quantitative High-Throughput drug screen in 47 multiple myeloma cell lines against the NCATS MIPE library collection: Karpas417_ECACC cell viability assay (AID 1918961); details: Karpas417 myeloma viability, CellTiter-Glo ATP luminescence, 48 h; viability (% of DMSO): at 45.8 µM (top of the series)
Summary of the method: (§4)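 Approved and investigational drugs from MIPE 4.0 were added by pin tool to 500 cells per well. After 48 hours at 37C, ATP-based CellTiter-Glo luminescence indicated remaining viability.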

[9] = Quantitative High-Throughput drug screen in 47 multiple myeloma cell lines against the NCATS MIPE library collection: JIM1_ECACC cell viability assay (AID 1918964)
Summary of the method: as §2

[10] = Quantitative High-Throughput drug screen in 47 multiple myeloma cell lines against the NCATS MIPE library collection: INA6_PLB cell viability assay (AID 1918965; also: nearly all actives have a fitted effect of over 55% in size)
Summary of the method: as §4

[11] = Quantitative High-Throughput drug screen in 47 multiple myeloma cell lines against the NCATS MIPE library collection: JJN3_DSMZ cell viability assay (AID 1918966; also: nearly all actives have a fitted effect of over 50% in size)
Summary of the method: as §2

[12] = Quantitative High-Throughput drug screen in 47 multiple myeloma cell lines against the NCATS MIPE library collection: H1112_PLB cell viability assay (AID 1918967; also: nearly all actives have a fitted effect of over 30% in size)
Summary of the method: as §2

[13] = Quantitative High-Throughput drug screen in 47 multiple myeloma cell lines against the NCATS MIPE library collection: Karpas25_ECACC cell viability assay (AID 1918968; also: nearly all actives have a fitted effect of over 35% in size)
Summary of the method: as §2

[14] = Quantitative High-Throughput drug screen in 47 multiple myeloma cell lines against the NCATS MIPE library collection: KMS12BM_JCRB cell viability assay (AID 1918971); also: nearly all actives have a fitted effect of over 35% in size
Summary of the method: as §4

[15] = Quantitative High-Throughput drug screen in 47 multiple myeloma cell lines against the NCATS MIPE library collection: KMS12PE_JCRB cell viability assay (AID 1918972); also: nearly all actives have a fitted effect of over 30% in size
Summary of the method: as §4

[16] = Quantitative High-Throughput drug screen in 47 multiple myeloma cell lines against the NCATS MIPE library collection: KMS20_JCRB cell viability assay (AID 1918973); also: nearly all actives have a fitted effect of over 45% in size
Summary of the method: as §2

[17] = Quantitative High-Throughput drug screen in 47 multiple myeloma cell lines against the NCATS MIPE library collection: KHM11_PLB cell viability assay (AID 1918962); also: nearly all actives have a fitted effect of over 35% in size
Summary of the method: as §1

[18] = Quantitative High-Throughput drug screen in 47 multiple myeloma cell lines against the NCATS MIPE library collection: JIM3_ECACC cell viability assay (AID 1918963; also: nearly all actives have a fitted effect of over 35% in size)
Summary of the method: as §1

[19] = Quantitative High-Throughput drug screen in 47 multiple myeloma cell lines against the NCATS MIPE library collection: KMS27_JCRB cell viability assay (AID 1918970); also: nearly all actives have a fitted effect of over 30% in size
Summary of the method: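 ATP-based viability (CellTiter-Glo luminescence) is measured in cells treated 48 h with approved and investigational drugs at 37 °C. Controls are DMSO-only wells for full viability and media-only wells for none.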
Potency is read from the fitted curve at half-maximal effect.

Row | Compound | Potency [1] | Potency [2] | Potency [3] | Potency [4] | Potency [5] | Potency [6] | Potency [7] | Potency [8] | Potency [9] | Potency [10] | Potency [11] | Potency [12] | Potency [13] | Potency [14] | Potency [15] | Potency [16] | Potency [17] | Potency [18] | Potency [19]
1 | CC(C)(O)c1cc2nc(-c3cnc(N)nc3)nc(N3CCOCC3)c2s1 | 235 nM (active) | 29.6 nM (active) | 743 nM (active) | 18.7 nM (active) | 105 nM (active) | 166 nM (active) | 33.2 nM (active) | 14.8 nM (active) | 10.5 nM (active) | 743 nM (active) | 59 nM (active) | 418 nM (active) | 29.6 nM (active) | 83.3 nM (active) | 1480 nM (active) | 148 nM (active) |  |  | 
2 | CC=CC1=C(C(=O)O)N2C(=O)[C@H](NC(=O)[C@H](N)c3ccc(O)cc3)[C@@H]2SC1 | inactive | inactive | inactive | inactive |  | 14800 nM (active) | inactive | inactive |  |  | inactive |  |  | inactive | inactive | 26400 nM (active) |  |  | 
3 | CNC(=O)c1ccccc1Nc1nc(Nc2ccc(N3CCOCC3)cc2OC)ncc1Cl | 13200 nM (active) | 148 nM (active) | 13200 nM (active) | 935 nM (active) | 93.5 nM (active) |  | 296 nM (active) |  | 105 nM (active) |  | 3720 nM (active) |  | 209 nM (active) | 13200 nM (active) | 1050 nM (active) | 2350 nM (active) | 7430 nM (active) | 209 nM (active) | 132 nM (active)
4 | Nc1nc(NCCNc2ncc(-n3ccnc3)c(-c3ccc(Cl)cc3Cl)n2)ccc1[N+](=O)[O-] | 13200 nM (active) | 1480 nM (active) | 16600 nM (active) | 11800 nM (active) | 6620 nM (active) |  |  | inactive |  | 1180 nM (active) | 6620 nM (active) |  |  |  |  | 9350 nM (active) | 5260 nM (active) |  | 
5 | O=C(Nc1cn[nH]c1-c1nc2ccc(CN3CCOCC3)cc2[nH]1)NC1CC1 | 2350 nM (active) | 1480 nM (active) | 1870 nM (active) | 4180 nM (active) | 3720 nM (active) | 5260 nM (active) | 2960 nM (active) |  | 2090 nM (active) | 148 nM (active) | 1870 nM (active) | 3320 nM (active) | 1870 nM (active) | 5900 nM (active) |  | 2960 nM (active) | 1480 nM (active) |  | 3320 nM (active)
